# Measurements: PubChem BioAssay AID1347426 (Functional Genomics Laboratory (NCATS/FGL), 2020)
# Hit rate of the full screen: of about 31,000 sequences, about 1,400 (4.5%) were called active. Only a selection was taken, and actives are over-represented in it overall. Values without a mark were called inactive.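 The calls were made as follows: active = median seed-adjusted z-score above 1 or below -1; inactive = the rest.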
# Experiment: Novel Modifiers of Survival Motor Neuron (SMN) Protein: Gene Identification via Genome-wide siRNA Screen
# Settings: HEK293T SMN2-luciferase reporter, siRNA knockdown, 72 h; actives lie on both sides
# In short: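 Each of three siRNAs per gene is reverse-transfected (1 pmol) into reporter HEK293T cells whose luciferase output tracks SMN protein level. After 72 h culture, ONE-Glo luminescence is control-normalized, log10-transformed and MAD-standardized; Common Seed Analysis deprioritizes seed-driven hits.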
row,Sequence,median seed-adjusted z-score
1,CAUUGCAAGUUGUUCUUGATT against GJA4,-0.18
2,CCCUCAUCAAGAACUUUCATT against S100A14,0.0172
3,GCACAUCAAGUUCUAUACATT against SLCO2A1,-0.0778
4,GCAUCACCCAAGUAGUUAUTT against SFXN2,0.365
5,GGGUUUUCAUUCAGAUGAATT against MLL4,-0.259
6,GACUAAUGAACUACUAAAATT against HMMR,0.389
7,CACCCAUGCUGACAGUGAATT against HLA-DMA,-0.00543
8,CCCUAGAGUAUUACACGGATT against DGKD,0.35
9,GCAACUACUUCCGAUCUAATT against KIF17,-0.151
10,ACAGCGCUCUCAAUCCCUUTT against GPR150,-0.129
11,GCAUUACAGUACUUACGUATT against BTAF1,-1.19 (active)
12,GGACCUACACUUUUCUCUUTT against FAM53B,-0.00535
13,GCAGCAUACAGGAAUACCATT against ATRNL1,-0.142
14,GCAGGGUCAUUACGACUCATT against PAX9,-1.16 (active)
15,GGUUGUUAGUGGAUCAUCATT against FBXW11,0.206
16,GCAUAACUGUAGACUACAATT against ADAM32,1.75 (active)
17,CACAACAUCUUGUAAGACUTT against GNG13,-0.516
18,CAUGAACAGUUUAUCGUAATT against FMR1,0.504
19,CUCUUUGACGUGUCUCAUATT against AMT,-0.506
20,GGAAAGAUCUUCAAUCAUATT against ZNF597,0.366
21,UGAUGGUUGUGACAAUUGUTT against SUPT4H1,-1.01 (active)
22,UCUGGCUUAUUAUAACUAUTT against ACOT2,0.578
23,CCUUGACUGUGGACAACAATT against PURA,-0.0185

row,Sequence,median seed-adjusted z-score
1,GCUUGCACUUAAUCUCACATT against LAMB2,1.12 (active)
2,GGAUGAUCAUGAGCGGCAATT against PHKG1,-0.153
3,GGAUAUAACGAGAAUGUCUTT against MED27,-1.62 (active)
4,GGAUUCCCUUCAAGAUAUATT against NUCB2,0.45
5,GGAGAAAGAAUGACGAGAATT against TGFBR2,0.8
6,GGACCUGCAUAUGAAAGUATT against PCDH8,-1.03 (active)
7,GGUGCAAGAGAGUCCGUUUTT against D2HGDH,-0.637
8,GAAUGACCUUGAACAAUGATT against ABTB2,0.432
9,GGCUAUGUGCGGGAGUAUATT against PI4KA,0
10,CACCUGUACUUAUCCCGAATT against MEGF10,0.622
11,AAGAGAUUUUUGUAACUGATT against BCL2L14,-0.859
12,GAACUUUGUUACUAUCGAATT against PCDH9,0.165
13,GUAUGCGACUGGGAUCUUATT against HP,0
14,AGAUAUUUGUUAUCGCUGUTT against CNBP,-1.14 (active)
15,CACCAGCUAUGAACGAGAATT against THOC2,-1.22 (active)
16,GCUUCACCAGGGACGUGAATT against CD1D,-0.579
17,GGACCCAAAUUCAGAAGAATT against ANKRA2,1.26 (active)
18,CAUUGGGCCUAGAAAUUCATT against CNKSR1,0.217
19,GGAUUCAUCCGGUCCAGAUTT against PEX5L,0.0982
20,GAAGGACCCAGAUCUCUUUTT against ADCK1,-0.177
21,GAACUUAGACCAACUUUAATT against COX5A,-0.348
22,GAACUAUGGUGCUACUGGATT against ZNF449,0.178
23,CAGCGGAUGUGUUCAGUCUTT against PKMYT1,0.65

row,Sequence,median seed-adjusted z-score
1,CUCUACCCGUGCUAUAUAATT against TIGD1,0.224
2,GCAUGGGUUUUAUUAUAUATT against CCL11,-0.221
3,CCAGCUGCCUACAAAGACATT against CLDN14,-0.456
4,UCAUGAGCCUGAUAAGUGATT against PPP2R5D,0.848
5,GGAUCACGAUGAAGACAAATT against CTSL3,1.07 (active)
6,CAGACACCUUCAUACCUUATT against BHMT,0
7,CCAUCUAUUCAGAGACGUATT against MUTYH,0.024
8,GCUCGGCAUCUGUUGGUUATT against SIRT3,-0.341
9,CAUAUAUGAUUGCAUCAAATT against ACTL6A,1.11 (active)
10,GCAGGUCAGUUAUCAGACUTT against SLC17A1,-0.271
11,GGUCUAACUCAAUAAUGGATT against REV3L,0.062
12,CGCUCACAGUCAUACACGUTT against SLC39A7,0.0554
13,AAUUCUACGAGUCCAAGUATT against GPS1,0.205
14,GGCCCUUCAUCGAUAGCUATT against APEX2,-0.347
15,CACCCUAAUGGAUACAGCUTT against NTSR2,-0.125
16,CAUCAAUGACUCACCCUUUTT against RTN4R,-0.536
17,GGUCUUUACUGGAUUCAGATT against SERINC3,0.29
18,GGACAUGAACCAUACGAAUTT against PRPF8,-1.54 (active)
19,CCCUAUCCAUGUUCCAUGUTT against HDAC10,-0.165
20,ACAUAGCCGUGUCCAGGUATT against GLYCTK,0.0328
21,CCGACACGCUCUACAAUAATT against BRUNOL6,-0.542
22,GCAACACCGACGUAAAGAATT against ALOX5,-0.201
23,GGCAUGAAGUGAAGGAUGATT against ZNF134,-0.0978
